Reference: PubChem BioAssay (NCATS)
Results filed as inconclusive are left out. Activity calls are given as the source filed them. Unless noted, calls come from the whole dose curve; as a rule, active = well fitted curve in the direction sought with a large enough effect; inconclusive = small, poorly fitted or top-dose-only effect, or another doubt; inactive = no such curve, though single readings can be large; an effect the other way counts as inactive or inconclusive.

Legend:
[1] = qHTS profiling of the MIPE4 collection as inhibitors of Plasmodium falciparum (3D7) proliferation (AID 743344; call rule not given here;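 note: scaled between DMSO vehicle wells and 0.29 µM artemisinin as full inhibition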); conditions: P. falciparum 3D7 in erythrocytes, SYBR Green DNA fluorescence, 72 h; at 28.5 µM unless noted
Method in brief: (§1)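 Parasite DNA was quantified by SYBR Green I fluorescence (ex 485, em 535 nm) after overnight lysis in saponin/Triton buffer at room temperature. Cultures at 0.3% parasitemia and 2.5% hematocrit were first exposed to compound for 72 h at 37 C; signals were normalised to artemisinin (0.29 uM) and vehicle wells.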

[2] = qHTS profiling of the MIPE4 collection as inhibitors of Plasmodium falciparum (DD2) proliferation (AID 743345; call rule not given here); conditions: P. falciparum Dd2 in erythrocytes, SYBR Green DNA, 72 h; at 28.5 µM unless noted
Method in brief: as §1

[3] = qHTS profiling of the MIPE4 collection as inhibitors of Plasmodium falciparum (DD2) proliferation (Rep 2) (AID 743346; call rule not given here); conditions: P. falciparum Dd2 in erythrocytes, SYBR Green DNA, 72 h; at 28.5 µM unless noted
Method in brief: as §1

[4] = qHTS profiling of the MIPE4 collection as inhibitors of Plasmodium falciparum (HB3) proliferation (AID 743347; call rule not given here;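 note: plate controls were DMSO vehicle wells for no effect and artemisinin wells for full effect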); conditions: P. falciparum HB3 in erythrocytes, SYBR Green DNA, 72 h; at 28.5 µM unless noted
Method in brief: as §1

[5] = High-throughput drug toxicity screening in the BPDCN cell line Gen2.2 (AID 1224824; call rule not given here;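 note: cells exposed to compounds for 48 h before reading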); conditions: Gen2.2 BPDCN cells; at 45.8 µM (top of the series) unless noted
Method in brief: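 CellTiter-Glo luminescence after 48 h compound exposure of Gen2.2 cells; percent activity set with DMSO as 100% and bortezomib (9.2 uM final) as 0%. Cells seeded at 500 per well, RPMI + 10% FBS, 37 °C.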

[6] = High-throughput drug toxicity screening in the BPDCN cell line Cal-1 (AID 1224825; call rule not given here); conditions: Cal-1 BPDCN cell viability, qHTS; at 45.8 µM (top of the series) unless noted
Method in brief: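 CellTiter-Glo luminescence after 48 h compound exposure; percent activity scaled with DMSO as 100% and bortezomib (9.2 uM final) as 0%. Cal-1 cells seeded at 500/well in RPMI, 10% FBS, no phenol red.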

[7] = qHTS assay for measurement of the activity of small molecule inhibitors on Zika virus induced Caspase-3 activity in human iPSC derived neural progenitor cells (hNPCs) (AID 1224857); note: % of control where 0% means no effect; nearly all actives have a fitted effect of over 65% in size
Method in brief: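 After overnight (16–20 h) culture at 350 cells/well, hNPCs get compound, then ZIKV 2 FFU/cell one hour later. Six hours on, Caspase-Glo 3/7 is added and luminescence measured.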

[8] = qHTS assay for measurement of the activity of small molecule inhibitors on Zika virus induced Caspase-3 activity in human astrocytoma cells (AID 1224859);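 note: plate controls were ZIKV-infected untreated cells for no effect and uninfected cells for full effect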
Method in brief: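 Inhibition of Zika-induced caspase-3/7 activity: SNB-19 cells, 1 h compound pretreatment, ZIKV 2 FFU/cell for 6 h at 37 C, Caspase-Glo luminescence read-out.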

[9] = qHTS Screen of the MIPE 4.0 Collection Against Ewings Sarcoma (RDES) (AID 1259252); note: nearly all actives have a fitted effect of over 35% in size; note: potency is the fitted concentration of half-maximal effect
Method in brief: (§2)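 Viability screen: 48 h incubation at 37C, 95% humidity, 5% CO2 with serially titrated compound, followed by CellTiter-Glo readout.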

[10] = qHTS Screen of the MIPE 4.0 Collection Against Ewings Sarcoma (TC71) (AID 1259253); note: nearly all actives have a fitted effect of over 40% in size; note: potency is the fitted concentration of half-maximal effect
Method in brief: as §2

[11] = qHTS Screen of the MIPE 4.0 Collection Against Ewings Sarcoma (TC32) (AID 1259256); note: nearly all actives have a fitted effect of over 45% in size; note: potency is the fitted concentration of half-maximal effect
Method in brief: as §2

[12] = qHTS profiling for inhibitors of Plasmodium falciparum (DD2) proliferation (AID 743323; call rule not given here); conditions: lower = more inhibition; at 28.7 µM (top of the series) unless noted
Method in brief: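 SYBR Green fluorescence (ex 485, em 535 nm) of lysed cultures gives parasite DNA content; wells normalized to artemisinin (0.29 uM) and DMSO controls. Infected red cells: 0.3% parasitemia, 2.5% hematocrit, 72 h, 37 C.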

[13] = qHTS profiling for inhibitors of Plasmodium falciparum (HB3) proliferation (AID 743324); conditions: Plasmodium falciparum HB3 blood-stage proliferation; at 28.7 µM (top of the series) unless noted;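 note: 100% = DMSO vehicle wells and 0% = artemisinin-treated control wells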
Method in brief: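 SYBR Green fluorescence (485 ex/535 em) of lysed cultures, incubated overnight at room temperature in the dark, quantifies parasite DNA. Infected erythrocytes at 0.3% parasitemia and 2.5% hematocrit were exposed 72 h; values normalized to DMSO and 0.29 uM artemisinin controls.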

[14] = Identifying Small Molecule Inhibitors of Pancreatic Cancer Stem Cells (A2780, Spheroid) (AID 1259357); conditions: Potency: A2780 spheroid viability;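 note: spheroids pre-formed over 14 days in stem cell medium on hydrogel; compound exposure lasted 48 h before the ATP luminescence read; 100% = DMSO treated cells and 0% = wells without cells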
Method in brief: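 Endpoint: ATP-based luminescence, 48 h drug exposure. Bortezomib at 9.2 uM final as full-kill control; DMSO vehicle as negative control; activity normalized between vehicle and cell-free wells.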

[15] = qHTS Screen of the MIPE 4.0 Collection Against Ewings Sarcoma (EW8) (AID 1259255);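 note: 100% = DMSO-treated cells and 0% = medium-only wells without cells; nearly all actives have a fitted effect of over 35% in size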
Method in brief: as §2

Compound	parasite growth, % of DMSO control [1] [%]	parasite growth remaining, % of DMSO control (lower = more inhibition) [2]	parasite growth, % of control (lower = inhibition) [3] [%]	growth, % of control [4] [%]	cell viability, % of control (lower = more cytotoxic) [5]	viability (% of control) [6]	Potency [7]	Potency [8]	Potency [9]	Potency [10]	Potency [11]	activity, percent of control [12] [%]	remaining proliferation (% of control), lower = more inhibition [13] [%]	Potency [14]	Potency [15]
CCc1cccc(CC)c1NC(=O)N1Cc2[nH]nc(NC(=O)c3ccc(N4CCN(C)CC4)cc3)c2C1	19	82.8%	21.6	6.85	146%	12.8%	inactive	inactive	5.9 µM (active)	4.18 µM (active)	0.526 µM (active)				
Cc1cc2c(cc1C1(c3ccc(C(=O)O)cn3)CC1)C(C)(C)CCC2(C)C	58.3	95.5%	77.6	78.5	529%	121%	inactive	inactive	inactive	inactive	inactive	97.2	94.8	inactive	
O=C(Nc1cccc(C(F)(F)F)c1)Nc1cc(S(=O)(=O)NC2CC2)ccc1-c1ccsc1	52.8	82.2%	51.8	78.9	316%	68.8%	inactive	inactive	20.9 µM (active)	20.9 µM (active)	18.7 µM (active)				
NC[C@H]1O[C@H](O[C@@H]2[C@@H](O)[C@@H](O[C@H]3O[C@H](CO)[C@@H](O)[C@H](N)[C@@H]3O)[C@H](N)C[C@@H]2N)[C@H](O)[C@@H](O)[C@H]1O	96.1		80.6	66.9	161%	98.4%	inactive	inactive	inactive	inactive					inactive
NS(=O)(=O)c1ccc(Nc2nc(OCC3CCCCC3)c3[nH]cnc3n2)cc1	17.4	13.9%	24.8	11	12%	9.86%	inactive	inactive	5.9 µM (active)	14.8 µM (active)	16.6 µM (active)				
CC[C@H](C=C[C@@H](C)[C@H]1CC[C@H]2[C@@H]3CC=C4C[C@@H](O)CC[C@]4(C)[C@@H]3CC[C@]12C)C(C)C		104% [at 9.64 µM]			72.7% [at 23.2 µM]	108% [at 23.2 µM]	inactive	inactive	inactive	inactive					inactive
CC(=O)N1CCN(c2ccc(OCc3nn(C)c(C)c3-c3cccc4c(CCCOc5cc(C)c(Cl)c(C)c5)c(C(=O)O)n(Cc5cccnc5)c34)cc2)CC1	5.72	15.1%	13.7	6.27	7.74%	2.47%	inactive	inactive	20.9 µM (active)	20.9 µM (active)	20.9 µM (active)				
CCC[C@H](N[C@@H](C)C(=O)N1[C@@H]2CCCC[C@H]2C[C@H]1C(=O)O)C(=O)OCC	69	77.5%	41.1	98.7	64.1%	104%	inactive	inactive	inactive	14.8 µM (active)	inactive				
